# Test results reported in the supplement of paper PMC7411054.
# Tests used:
# Conditions in all cases: treatment time: 24 h
# A549-CANX-COX4 = assay: phenotypically active (imaging signature differs from DMSO and reproducible) at any of 0.3-9 uM (binary (1 = active, 0 = inactive)); higher = active
# Procedure, shortened: (§1)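 Phenotypic activity depended on meeting both a deviation and a reproducibility criterion. The fifteen gene-edited A549, HepG2 and WPMY1 reporter lines were treated at 0.3, 1, 3 or 9 µM for 24 h, four wells each, then imaged live with features normalised to solvent control wells. Deviation required ≥3 of 4 wells past the 95th percentile of control Euclidean distances, and reproducibility a median replicate Pearson correlation above the 95th percentile of non-replicates.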
# A549-TP53BP1-CLTA = assay: as above
# Procedure, shortened: as §1
# HepG2-ACTB-RAB5A = assay: as above
# Procedure, shortened: as §1
# HepG2-CANX-COX4 = assay: as above
# Procedure, shortened: as §1
# HepG2-GM130-SQSTM1 = assay: as above
# Procedure, shortened: as §1
# HepG2-TP53BP1-CLTA = assay: as above
# Procedure, shortened: as §1
# HepG2-TUBA1B-RELA [1] = assay: as above
# Procedure, shortened: as §1
# WPMY1-ACTB-RAB5A [2] = assay: as above
# Procedure, shortened: as §1
# WPMY1-CANX-COX4 [3] = assay: as above
# Procedure, shortened: as §1
# WPMY1-GM130-SQSTM1 [4] = assay: as above
# Procedure, shortened: as §1
# WPMY1-TP53BP1-CLTA = assay: as above
# Procedure, shortened: as §1
# WPMY1-TUBA1B-RELA [5] = assay: as above
# Procedure, shortened: as §1
# HepG2-TUBA1B-RELA [6] = assay: lowest phenotypically active concentration; higher = less potent
# Procedure, shortened: as §1
# WPMY1-ACTB-RAB5A [7] = assay: as above
# Procedure, shortened: as §1
# WPMY1-CANX-COX4 [8] = assay: as above
# Procedure, shortened: as §1
# WPMY1-GM130-SQSTM1 [9] = assay: as above
# Procedure, shortened: as §1
# WPMY1-TUBA1B-RELA [10] = assay: as above
# Procedure, shortened: as §1
Compound,phenotypically active (A549-CANX-COX4),phenotypically active (A549-TP53BP1-CLTA),phenotypically active (HepG2-ACTB-RAB5A),phenotypically active (HepG2-CANX-COX4),phenotypically active (HepG2-GM130-SQSTM1),phenotypically active (HepG2-TP53BP1-CLTA),phenotypically active (HepG2-TUBA1B-RELA [1]),phenotypically active (WPMY1-ACTB-RAB5A [2]),phenotypically active (WPMY1-CANX-COX4 [3]),phenotypically active (WPMY1-GM130-SQSTM1 [4]),phenotypically active (WPMY1-TP53BP1-CLTA),phenotypically active (WPMY1-TUBA1B-RELA [5]),lowest phenotypically active concentration (HepG2-TUBA1B-RELA [6]) [µM],lowest phenotypically active concentration (WPMY1-ACTB-RAB5A [7]) [µM],lowest phenotypically active concentration (WPMY1-CANX-COX4 [8]) [µM],lowest phenotypically active concentration (WPMY1-GM130-SQSTM1 [9]) [µM],lowest phenotypically active concentration (WPMY1-TUBA1B-RELA [10]) [µM]
Cc1ccc(C(=O)c2ccc(CC(=O)O)n2C)cc1 [tolmetin],0 (inactive),0 (inactive),0 (inactive),0 (inactive),0 (inactive),0 (inactive),0 (inactive),0 (inactive),0 (inactive),0 (inactive),0 (inactive),0 (inactive),–,–,–,–,–
CC(CCc1ccccc1)NCC(O)c1ccc(O)c(C(N)=O)c1 (centres undefined) [labetalol],0 (inactive),0 (inactive),0 (inactive),0 (inactive),0 (inactive),0 (inactive),0 (inactive),0 (inactive),0 (inactive),0 (inactive),0 (inactive),0 (inactive),–,–,–,–,–
CN1C/C(=C/c2ccc(B(O)O)cc2)C(=O)/C(=C/c2ccc(B(O)O)cc2)C1,1 (active),1 (active),1 (active),1 (active),1 (active),1 (active),1 (active),1 (active),1 (active),1 (active),1 (active),1 (active),3,3,3,≤ 0.3,3
Nc1ccn([C@@H]2O[C@H](CO)[C@@H](O)C2(F)F)c(=O)n1 [gemcitabine],1 (active),1 (active),1 (active),1 (active),1 (active),1 (active),1 (active),1 (active),1 (active),1 (active),1 (active),1 (active),≤ 0.3,≤ 0.3,≤ 0.3,≤ 0.3,≤ 0.3
Oc1ccc(Nc2nc(-c3ccc(Cl)cc3)cs2)cc1,1 (active),1 (active),0 (inactive),1 (active),1 (active),0 (inactive),0 (inactive),1 (active),1 (active),1 (active),1 (active),1 (active),–,3,3,3,9
COc1cc2c(NC3CCN(C(C)C)CC3)nc(C3CCCCC3)nc2cc1OCCCN1CCCC1,1 (active),1 (active),1 (active),1 (active),1 (active),1 (active),1 (active),1 (active),1 (active),1 (active),1 (active),1 (active),≤ 0.3,1,1,≤ 0.3,1
Cc1cc(C(C)(C)C)c(O)c(C)c1CC1=NCCN1 [oxymetazoline],0 (inactive),0 (inactive),0 (inactive),0 (inactive),0 (inactive),0 (inactive),0 (inactive),0 (inactive),0 (inactive),1 (active),0 (inactive),0 (inactive),–,–,–,3,–
COc1cc2ncn(-c3cc(OCc4ccccc4C(F)(F)F)c(C(N)=O)s3)c2cc1OC,1 (active),1 (active),1 (active),1 (active),1 (active),1 (active),1 (active),1 (active),1 (active),0 (inactive),1 (active),1 (active),≤ 0.3,≤ 0.3,1,–,≤ 0.3
CCOc1cc(N2CCC(O)CC2)ccc1Nc1ncc2c(n1)N(C)c1ccccc1C(=O)N2C,1 (active),1 (active),1 (active),1 (active),1 (active),1 (active),1 (active),1 (active),1 (active),1 (active),1 (active),1 (active),3,3,3,3,9
CCN1CCN(C(c2cccnc2)c2cc(Cl)c3cccnc3c2O)CC1 (centres undefined),1 (active),1 (active),1 (active),1 (active),1 (active),1 (active),1 (active),1 (active),1 (active),0 (inactive),1 (active),0 (inactive),9,9,9,–,–
COc1cc([C@@H]2c3cc4c(cc3[C@@H](O[C@@H]3O[C@@H]5CO[C@@H](C)O[C@H]5[C@H](O)[C@H]3O)[C@H]3COC(=O)[C@H]23)OCO4)cc(OC)c1O [etoposide],1 (active),1 (active),1 (active),1 (active),1 (active),1 (active),1 (active),1 (active),1 (active),1 (active),1 (active),1 (active),1,1,1,1,≤ 0.3
